Inconclusive results are not listed. Unmarked numbers belong to inactive results. Calls of active or inactive are those of the source. Calls follow the shape of the dose curve; as a rule, active = well fitted inhibition curve with a large enough effect; inconclusive = small, poorly fitted or top-dose-only effect; inactive = flat fitted curve, though single readings scatter.
How the values were obtained:
Assay in all cases: Cytotoxic Profiling of Annotated Libraries Using Quantitative High-Throughput Screening (AID 1296008); also: nearly all actives have a fitted effect of over 60% in size
Conditions in all cases: Five cell lines viability, CellTiter-Glo ATP luminescence, 48-72 h; max response: active compounds read low
CRL-7250 = normal cell line; tested on: CRL-7250
Summary of the method: (§1)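 Cytotoxicity was measured as CellTiter-Glo ATP luminescence, read after 10 min at room temperature. Compound treatment of the cells lasted 48 or 72 hr at 37 degrees Celsius in a qHTS format.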

HEK293 = tested on: HEK293
Summary of the method: as §1

HaCat = tested on: HaCat
Summary of the method: as §1

KB-3-1 = tested on: KB-3-1
Summary of the method: as §1

NIH3T3 = tested on: NIH3T3
Summary of the method: as §1
% is scaled to controls: 0 for no effect and ±100 for the full control effect; potency is read from the fitted curve at half-maximal effect.

N#C[C@@H]1CCCN1C(=O)CNC12CC3CC(CC(O)(C3)C1)C2
max response (CRL-7250): 2.02% | max response (HEK293): -12.1% | max response (HaCat): -2.22% | outcome (KB-3-1): inactive | max response (NIH3T3): -1.17%

O=C(O)c1cn(C2CC2)c2cc(N3C[C@@H]4C[C@H]3CN4)c(F)cc2c1=O
max response (CRL-7250): -3.63% | max response (HEK293): -1.22% | max response (HaCat): -12.6% | outcome (KB-3-1): inactive | max response (NIH3T3): -4.63%

C=CC/C=C\C/C=C\CCCCCCCc1cccc(O)c1C(=O)O
outcome (CRL-7250): inactive | max response (HEK293): -5.53% | max response (HaCat): 3.56% | max response (KB-3-1): 4.36% | max response (NIH3T3): -1.27%

CC(C)(O)c1ccc2c(c1)C(O)C[C@H]1[C@](C)(C(=O)O)CCC[C@]21C (stereo not given in full)
max response (CRL-7250): 1.1% | max response (HEK293): 0.619% | max response (HaCat): -7.52% | outcome (KB-3-1): inactive | max response (NIH3T3): 4.86%

C=C(C(=O)O)C1CC(O)C2(C)CCCC(=C)C2C1 (stereo not given)
max response (CRL-7250): -4.23% | max response (HEK293): 0.173% | max response (HaCat): -8.7% | max response (KB-3-1): -0.72% | max response (NIH3T3): 2.65%

C[C@H](O)[C@H](O)/C=C/c1cccc(O)c1CO
max response (CRL-7250): -1.75% | max response (HEK293): -4.7% | max response (HaCat): -3.13% | max response (KB-3-1): 8.41% | max response (NIH3T3): -3.03%

CN(C)C/C=C/C(=O)Nc1cccc(C(=O)Nc2cccc(Nc3ncc(Cl)c(-c4c[nH]c5ccccc45)n3)c2)c1
Potency (CRL-7250): 259 nM (active) | Potency (HEK293): 580 nM (active) | Potency (HaCat): 4610 nM (active) | Potency (KB-3-1): 1030 nM (active) | Potency (NIH3T3): 4110 nM (active)

CC(C)O[C@@H]1O[C@H](CO)[C@@H](O)[C@H](O)[C@H]1O
max response (CRL-7250): 1.32% | max response (HEK293): 1.2% | max response (HaCat): 4.48% | max response (KB-3-1): 2% | max response (NIH3T3): 4.22%

C=C1C(=O)OC2C1C(O)CC1(C)C(O)CCC(C=O)C21 (stereo not given)
outcome (CRL-7250): inactive | max response (HEK293): -0.284% | max response (HaCat): -11.8% | outcome (KB-3-1): inactive | max response (NIH3T3): -0.523%

CNC(=O)c1ccccc1Nc1nc(Nc2ccc(N3CCNCC3)cc2)ncc1Cl
Potency (CRL-7250): 92 nM (active) | Potency (HEK293): 65.1 nM (active) | Potency (HaCat): 9.2 nM (active) | Potency (KB-3-1): 25.9 nM (active) | Potency (NIH3T3): 82 nM (active)

CC1=C(COC2OC(CO)C(O)C(O)C2O)C(C(CO)C(=O)O)CC1 (stereo not given)
max response (CRL-7250): 2.58% | max response (HEK293): -0.67% | max response (HaCat): -4.43% | max response (KB-3-1): 9.18% | max response (NIH3T3): -0.514%

C/C=C/C(O)C1OC(=O)CC1Nc1ccc(C(=O)O)cc1 (stereo not given)
max response (CRL-7250): 4.31% | max response (HEK293): 4.45% | max response (HaCat): -8.27% | max response (KB-3-1): 8.51% | max response (NIH3T3): 1.46%

CC(=O)O[C@@H]1C[C@@H](OC(C)=O)C(C)(C)/C=C/[C@H](C)[C@H](OC(C)=O)[C@@]2(O)C[C@H](C)[C@H](OC(=O)c3ccccc3)[C@@H]2/C=C/1C
max response (CRL-7250): -20.7% | max response (HEK293): -1.35% | max response (HaCat): 4.68% | max response (KB-3-1): 5.28% | max response (NIH3T3): -4.04%

Cn1c2ccc(F)cc2c2c(C(=O)N3CCCC3)cn(-c3ccccc3)c(=O)c21
outcome (CRL-7250): inactive | max response (HEK293): -22.1% | max response (HaCat): -0.557% | outcome (KB-3-1): inactive | max response (NIH3T3): -3.48%

CC(CCC1(O)OC2CC3C4CCC5CC(O[C@@H]6O[C@H](CO)[C@@H](O)[C@H](O)[C@H]6O[C@@H]6O[C@@H](C)[C@H](O)[C@@H](O)[C@H]6O)C(O)CC5(C)C4CCC3(C)C2C1C)CO[C@@H]1O[C@H](CO)[C@@H](O)[C@H](O)[C@H]1O (stereo not given in full)
max response (CRL-7250): -4.35% | max response (HEK293): 0.184% | max response (HaCat): -8.4% | max response (KB-3-1): -6.35% | max response (NIH3T3): -21%

C/C1=C\CC[C@H](C)CCO[C@@H]2O[C@H](CO[C@@H]3OC[C@](O)(COC1=O)[C@H]3O)[C@@H](O)[C@H](O)[C@H]2O
outcome (CRL-7250): inactive | max response (HEK293): -0.349% | max response (HaCat): -11.3% | outcome (KB-3-1): inactive | max response (NIH3T3): -5.92%

CC1=C(CCC(C)CC(=O)O)[C@@]2(C)CCCC(C)(C)C2CC1=O (stereo not given in full)
max response (CRL-7250): 3.13% | max response (HEK293): 0.185% | max response (HaCat): -7.07% | max response (KB-3-1): -1.22% | max response (NIH3T3): -3.99%

CCC(O)C(C)C1CCC(C(C)C(=O)O)O1 (stereo not given)
outcome (CRL-7250): inactive | max response (HEK293): -7.28% | max response (HaCat): 3.27% | outcome (KB-3-1): inactive | max response (NIH3T3): 2.92%

C=C[C@H]1C(O[C@@H]2O[C@H](CO)[C@@H](O)[C@H](O)[C@H]2O)OC=C2C(=O)N3CCc4c([nH]c5ccccc45)[C@H]3C[C@H]21 (stereo not given in full)
outcome (CRL-7250): inactive | max response (HEK293): -11.2% | max response (HaCat): 2.83% | max response (KB-3-1): 3.99% | max response (NIH3T3): 2.76%

C=CC(C)(C)c1[nH]c2ccccc2c1C[C@@H]1NC(=O)[C@H](Cc2c[nH]c3ccccc23)NC1=O
max response (CRL-7250): 3.43% | max response (HEK293): -1.95% | max response (HaCat): -3.54% | max response (KB-3-1): 3.66% | max response (NIH3T3): 0.0013%

CC1(C)CC[C@]2(CO[C@@H]3O[C@H](CO)[C@@H](O)[C@H](O)[C@H]3O)[C@@H](O)C[C@]3(C)C(=CCC4[C@@]5(C)CC[C@H](O[C@@H]6O[C@H](CO[C@@H]7O[C@H](CO[C@@H]8OC[C@@H](O)[C@H](O)[C@H]8O)[C@@H](O)[C@H](O)[C@H]7O)[C@@H](O)[C@H](O)[C@H]6O)C(C)(C)C5CC[C@]43C)[C@@H]2C1 (stereo not given in full)
max response (CRL-7250): -5.37% | max response (HEK293): -6.51% | max response (HaCat): -32.8% | max response (KB-3-1): -2.27% | max response (NIH3T3): -21.6%

CSc1ccc(C(=O)N[C@@H]2CCCC[C@@H]2NC(=O)CNC(=O)c2cc(C(F)(F)F)ccc2NC(=O)NC(C)C)cc1
max response (CRL-7250): -1.98% | max response (HEK293): -11.3% | max response (HaCat): -8.38% | max response (KB-3-1): -4.76% | max response (NIH3T3): 0.151%

O=C(NCc1ccc(F)cc1)C(=O)c1c[nH]c2ccccc12
outcome (CRL-7250): inactive | max response (HEK293): -9.93% | max response (HaCat): -19.7% | max response (KB-3-1): -9.55% | max response (NIH3T3): -16.4%

C=C(C)C1Cc2cc(C(=O)OC3OC(CO)C(O)C(O)C3O)ccc2O1 (stereo not given)
max response (CRL-7250): -9% | max response (HEK293): -15% | max response (HaCat): -9.03% | max response (KB-3-1): 0.614% | max response (NIH3T3): -5.26%

OC[C@H]1O[C@@H](OC[C@H]2O[C@@H](OC/C=C/c3ccccc3)[C@H](O)[C@@H](O)[C@@H]2O)[C@@H](O)[C@@H]1O
max response (CRL-7250): 0.699% | max response (HEK293): 4.4% | max response (HaCat): -0.518% | outcome (KB-3-1): inactive | max response (NIH3T3): 2.42%

CC1CCC2C(C)(C)[C@@H](O)CC[C@]2(C)C12Cc1c(O)cc3c(c1O2)CN(C(CCC(=O)O)C(=O)O)C3=O (stereo not given in full)
max response (CRL-7250): -1.01% | max response (HEK293): -4.16% | max response (HaCat): 3.85% | outcome (KB-3-1): inactive | max response (NIH3T3): -1.29%

CS(=O)(=O)N(CC(=O)NCC1CC1)c1cc(C(F)(F)F)ccc1Cl
max response (CRL-7250): -0.912% | max response (HEK293): 0.809% | max response (HaCat): -2.56% | max response (KB-3-1): 5.98% | max response (NIH3T3): -6.39%

COCCOc1ccc(N2CCN(CCn3ncc4c3nc(N)n3nc(-c5ccco5)nc43)CC2)cc1
outcome (CRL-7250): inactive | max response (HEK293): -9.01% | max response (HaCat): 2.38% | max response (KB-3-1): -29.2% | max response (NIH3T3): 0.99%

NCCCNc1ccc(Nc2nccc(Nc3cc(C4CC4)[nH]n3)n2)cc1
Potency (CRL-7250): 731 nM (active) | Potency (HEK293): 1030 nM (active) | Potency (HaCat): 4610 nM (active) | Potency (KB-3-1): 820 nM (active) | Potency (NIH3T3): 5800 nM (active)

COC(=O)[C@H](O)[C@H]1C(C)(C)[C@H](OC(=O)C(C)C)[C@@]2(O)C(=O)[C@]1(C)C1CC[C@]3(C)C(CC(=O)O[C@H]3c3ccoc3)[C@]13O[C@@H]32 (stereo not given in full)
max response (CRL-7250): -16.9% | max response (HEK293): -5.39% | max response (HaCat): -4.38% | outcome (KB-3-1): inactive | max response (NIH3T3): -25.1%

CC(=O)O[C@@H]1[C@@H](OC(=O)/C=C/c2ccccc2)[C@@H](OC(C)=O)[C@H](O[C@H]2[C@@H]3C=CO[C@@H](O[C@@H]4O[C@H](CO)[C@@H](O)[C@H](O)[C@H]4O)[C@@H]3[C@@]3(CO)O[C@@H]23)O[C@H]1C
outcome (CRL-7250): inactive | max response (HEK293): -5.93% | max response (HaCat): -11.2% | outcome (KB-3-1): inactive | max response (NIH3T3): -0.931%
